Where “and” joins values, the source holds several entries; their conditions need not be identical. Identical values can stand only once. Records with an inconclusive call do not appear. Calls of active or inactive are those of the source. The call rests on the fitted dose curve; in most records, active means well fitted curve in the direction sought with a large enough effect; inconclusive means small, poorly fitted or top-dose-only effect, or another doubt; inactive means no such curve, though single readings can be large; an effect the other way counts as inactive or inconclusive.
Columns and labels:
[1] = Viability qHTS for spleen associated tyrosine kinase inhibitor (SYKi) naive MV4-11 cells (AID 1963823); further: nearly all actives have a fitted effect of over 40% in size
In short: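 Luminescence from CellTiter-Glo, developed 10 min at room temperature, gave viability of MV4-11 cells never exposed to SYK inhibitor. Cells (500/well) had been incubated with compounds for 72 hr under standard culture conditions.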

[2] = Viability qHTS for spleen associated tyrosine kinase inhibitor (SYKi) drug resistant MV4-11 cells (AID 1963824); further: nearly all actives have a fitted effect of over 35% in size
In short: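 CellTiter-Glo luminescence, read 10 min after reagent addition, reports viability after a 72 hr compound exposure. Cells are an MV4-11 line made resistant to SYK inhibition, seeded at 500 per well onto compound-containing plates.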

[3] = Quantitative highthroughput screen to assess conditional lethalithy of NOMO1 cells grown in RPMI1640 with dialyzed fetal bovine serum (RPMI+ds) (AID 1963877); further: nearly all actives have a fitted effect of over 30% in size
In short: (§1)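 Each medium arm—HPLM with 10% dialyzed FBS, or RPMI1640 with 5 mM glucose and 10% untreated or dialyzed FBS—was screened against an 11-point, 3-fold compound titration for 48 h at 37 °C, with CellTiter-Glo luminescence as endpoint.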

[4] = Quantitative highthroughput screen to assess conditional lethalithy of P12 Ichikawa cells grown in RPMI1640 with dialyzed fetal bovine serum (RPMI+ds) (AID 1963880); settings: Potency: P12-Ichikawa viability; further: nearly all actives have a fitted effect of over 35% in size
In short: as §1

[5] = Quantitative highthroughput screen to assess conditional lethalithy of P12 Ichikawa cells grown in RPMI1640 with untreated serum (RPMI+s) (AID 1963881); settings: Potency: viability; further: nearly all actives have a fitted effect of over 35% in size
In short: as §1

[6] = Quantitative highthroughput screen to assess conditional lethalithy of SEM cells grown in RPMI1640 with unreated serum (RPMI+s) (AID 1963883); further: nearly all actives have a fitted effect of over 35% in size
In short: as §1

[7] = Quantitative highthroughput screen to assess conditional lethalithy of SEM cells grown in RPMI1640 with dialyzed fetal bovine serum (RPMI+ds) (AID 1963884); further: nearly all actives have a fitted effect of over 35% in size
In short: as §1

[8] = Cellular viability qHTS for adrenocortical cancer (ACC) cell line SW-13 (AID 1963989); settings: SW-13 ACC cells viability, CellTiter-Glo, 48 h; activity (max response): stronger effect = lower value; further: nearly all actives have a fitted effect of over 65% in size;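 on activity (max response): cells grown in serum-free medium with ITS supplement; on the % scale 0 is the no-effect control and ±100 the full control effect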
In short: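 Viability was read as CellTiter-Glo luminescence after 48 h compound treatment (up to 46 uM final) of SW-13 cells grown serum-free; titration curves were fit with a four-parameter logistic model to give IC50 and efficacy.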

[9] = Quantitative highthroughput screen to assess conditional lethalithy of P12 Ichikawa cells grown in Human Plasma-Like Medium with dialyzed fetal bovine serum (HPLM+ds) (AID 1963879); settings: Potency: viability; further: nearly all actives have a fitted effect of over 35% in size; on Viability: series mostly up to about 46 µM
In short: as §1

[10] = Quantitative highthroughput screen to assess conditional lethalithy of SEM cells grown in Human Plasma-Like Medium with dialyzed fetal bovine serum (HPLM+ds) (AID 1963882); further: nearly all actives have a fitted effect of over 35% in size
In short: as §1

[11] = Cellular viability qHTS for adrenocortical cancer (ACC) cell line NCI-H295R (AID 1963990); further: nearly all actives have a fitted effect of over 60% in size;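 on activity change, negative = viability loss: 0% = DMSO only wells and -100% = full killing with cytotoxic reference compound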
In short: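 CellTiter-Glo ATP luminescence, read 48 h after compound addition, measured viability of NCI-H295R adrenocortical cells grown serum-free with ITS. Final concentrations spanned up to 46 uM. Data normalized to DMSO and doxorubicin, fitted for IC50 and maximal response.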

[12] = Quantitative highthroughput screen to assess conditional lethalithy of NOMO1 cells grown in Human Plasma-Like Medium with dialyzed fetal bovine serum (HPLM+ds) (AID 1963878); further: nearly all actives have a fitted effect of over 35% in size;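 on Viability: 100% = DMSO wells and 0% = empty wells on each plate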
In short: as §1
Potency means the concentration at half of the fitted maximal effect.

Cc1cc(Nc2nc(N[C@@H](C)c3ccc(F)cc3)c(C#N)cc2F)n[nH]1
active: Potency [1] 0.651 µM | Potency [2] 580 nM and 590 nM | Potency [3] 2.64 µM | Potency [4] 2.09 µM | Potency [5] 2.35 µM | Potency [6] 2.96 µM | Potency [7] 2.64 µM | Potency [8] 3.16 µM

COc1cc(CCc2cc(NC(=O)c3ccc(N4C[C@@H](C)N[C@@H](C)C4)cc3)n[nH]2)cc(OC)c1
active: Potency [1] 1.18 µM | Potency [2] 1.64 µM | Potency [3] 18.7 µM | Potency [9] 20.9 µM | Potency [10] 5.26 µM | Potency [6] 4.69 µM | Potency [8] 28.2 µM | Potency [11] 17.8 µM

NS(=O)(=O)c1ccc(Nc2nc(OCC3CCCCC3)c3[nH]cnc3n2)cc1
active: Potency [1] 0.58 µM | Potency [2] 0.651 µM | Potency [3] 0.59 µM | Potency [9] 0.0469 µM | Potency [4] 0.296 µM | Potency [5] 0.372 µM | Potency [10] 0.469 µM | Potency [6] 0.296 µM | Potency [7] 0.469 µM | Potency [8] 22.4 µM

Cc1cccc2c1CC[C@H](CN1CCC(c3c(Cl)cccc3Cl)CC1)C[C@@H]2O
inactive: Potency [9]
active: Potency [1] 3.26 µM | Potency [2] 2.59 µM | Potency [12] 8.33 µM

O=C(Nc1nnc(-c2ccco2)o1)c1cc(-c2ccccc2)nc2ccccc12
active: Potency [1] 13.2 µM | Potency [2] 13.2 µM | Potency [12] 5.9 µM | Potency [9] 4.69 µM | Potency [5] 26.4 µM | Potency [6] 4.69 µM | Potency [8] 20 µM

CC(C)C[C@H](NC(=O)CNC(=O)c1cc(Cl)ccc1Cl)B(O)O
active: Potency [1] 0.0934 µM | Potency [2] 0.0934 µM | Potency [3] 0.418 µM | Potency [8] 2 µM | Potency [11] 0.398 µM

COc1cc2c(Nc3ccc(NC(=O)c4ccccc4)cc3)ncnc2cc1OCCCN1CCOCC1
inactive: Potency [12] | activity (max response) [8] -24.4%
active: Potency [1] 1.16 µM and 1.86 µM | Potency [2] 2.06 µM and 2.09 µM | Potency [9] 3.72 µM | Potency [4] 3.32 µM | Potency [5] 4.69 µM | Potency [6] 3.72 µM | Potency [7] 2.96 µM | Potency [11] 15.8 µM

CC(Oc1ccc(O)cc1)(P(=O)(O)O)P(=O)(O)O
active: Potency [3] 26.4 µM | Potency [12] 13.2 µM
inactive: Potency [1] | Potency [2] | activity (max response) [8] 1.35% | Potency [11]

CCN(CCO)CCCOc1ccc2c(Nc3cc(CC(=O)Nc4cccc(F)c4)[nH]n3)ncnc2c1
active: Potency [1] 0.0411 µM | Potency [2] 0.186 µM | Potency [3] 0.105 µM | Potency [9] 0.166 µM | Potency [4] 0.187 µM | Potency [5] 0.148 µM | Potency [10] 0.296 µM | Potency [6] 0.264 µM | Potency [7] 0.235 µM | Potency [8] 20 µM

Cn1cc(C2=C(c3c4n(c5ccccc35)CCC(CN)C4)C(=O)NC2=O)c2ccccc21 (stereo not drawn)
active: Potency [1] 2.15 µM | Potency [2] 2.7 µM | Potency [3] 18.7 µM | Potency [10] 10.5 µM | Potency [6] 10.5 µM | Potency [7] 11.8 µM
inactive: activity (max response) [8] -20.5% | activity change, negative = viability loss [11] -2.33% [at 9.17 µM]

Cc1ccc2nc(NCCN)c3ncc(C)n3c2c1
active: Potency [1] 2.31 µM | Potency [2] 4.61 µM and 2.63 µM | Potency [3] 26.4 µM | Potency [12] 23.5 µM | Potency [10] 11.8 µM | Potency [6] 23.5 µM | Potency [8] 6.31 µM | Potency [11] 8.91 µM

CC1CCC(C(=O)N(c2cc(C#CC(C)(C)C)sc2C(=O)O)C2CCC(O)CC2)CC1 (stereo not drawn)
active: Potency [1] 16.4 µM | Potency [2] 11.8 µM and 14.6 µM | Potency [12] 5.26 µM

CC(C)C[C@@H](C(=O)N[C@H](C(=O)OC1CCCC1)c1ccccc1)[C@H](O)C(=O)NO
active: Potency [1] 0.372 µM | Potency [2] 0.0742 µM | Potency [3] 23.5 µM | Potency [9] 20.9 µM | Potency [11] 25.1 µM

COc1cc2nc(N3CCN(C(=O)c4ccco4)CC3)nc(N)c2cc1OC
inactive: activity (max response) [8] -8.85%
active: Potency [1] 10.3 µM | Potency [2] 11.6 µM | Potency [12] 13.2 µM | Potency [9] 16.6 µM | Potency [10] 9.35 µM | Potency [6] 10.5 µM | Potency [7] 7.43 µM

CC1(C)CCC(CN2CCN(c3ccc(C(=O)NS(=O)(=O)c4ccc(NCC5CCOCC5)c([N+](=O)[O-])c4)c(Oc4cnc5[nH]ccc5c4)c3)CC2)=C(c2ccc(Cl)cc2)C1
active: Potency [1] 0.105 µM | Potency [2] 10 nM and 41.7 nM | Potency [3] 0.105 µM | Potency [10] 0.0332 µM | Potency [6] 0.0526 µM | Potency [7] 0.0264 µM
inactive: activity (max response) [8] -2.3% | Potency [11]

COc1cc(OC2CCN(C)CC2)ccc1Nc1ncc2c(n1)n(C1CCCC1)c(=O)n2C
active: Potency [1] 1.86 µM | Potency [2] 2.95 µM | Potency [3] 18.7 µM | Potency [4] 20.9 µM | Potency [5] 23.5 µM | Potency [10] 10.5 µM | Potency [6] 11.8 µM | Potency [7] 14.8 µM | Potency [8] 25.1 µM | Potency [11] 15.8 µM
